Experimental data taken from PubChem BioAssay AID1532 (PCMD, 2009).
In all, about 110,000 compounds went through this assay and about 420 (0.38%) were called active. Cut-off read from the data, not from the text of the source: active = inhibition above about 30% (passing the limit was not always enough); inconclusive = no clear call, values can overlap the other calls. The entries come from a sample that favours actives as a whole.

System: RmlC (dTDP-4-dehydrorhamnose 3,5-epimerase) and RmlD (dTDP-4-dehydrorhamnose reductase), coupled enzyme assay
Experiment: RmlC and RmlD coupled enzyme inhibitors, primary screen, biochemical, 384-well, compound mixtures, retest (AID 1532)
Details: 384-well mixture HTS, at 5.5 µM, stronger effect = higher value
[1] = measured here: mean retest inhibition

SMILES: CC1(C)CC[C@]2(C(=O)O)CC[C@]3(C)C(=CCC4[C@@]5(C)CC[C@H](O)C(C)(C)C5[C@H](O)C[C@]43C)[C@@H]2C1 (stereo partly drawn)
- inhibition: -10.3% (inactive)

SMILES: COCc1cc(=O)[nH]c2cc(NC(=O)C(F)(F)F)c(C)cc12
- inhibition: 39.2% (active)
- inhibition [1]: 46.2%

SMILES: CN1CCN(C(=O)C2=C[C@H](c3ccc4c(c3)OCO4)C[C@H](OCc3ccc(CO)cc3)O2)CC1
- inhibition: 8.25% (inactive)

SMILES: COC(=O)CCCC1=CC2=CC(=O)C(C)(OC(=O)c3cccs3)C(=O)C2=CN1CC1CC1 (stereo not drawn)
- inhibition: 1.92% (inactive)

SMILES: COc1ccc(CNC(=O)[C@@H]2CC=C[C@@H]3CCN(C4CC4)C(=O)[C@@H]32)cc1
- inhibition: 4.14% (inactive)

SMILES: CC(C)CC(CO)N1CCN(C(=O)c2ccc(Cl)cc2Cl)CCC1=O (stereo not drawn)
- inhibition: -11.9% (inactive)

SMILES: CCOC(=O)c1ccc(NC(=O)c2c(N)n(C)c(=O)[nH]c2=O)cc1
- inhibition: 8.64% (inactive)

SMILES: C=C1CCN([C@H](C(=O)NCc2cc(OC)c(OC)c(OC)c2)C(C)C)S(=O)(=O)c2ccccc21
- inhibition: 5.25% (inactive)

SMILES: CCOC(=O)/C=C/c1ccc(C(F)(F)F)cc1S(=O)(=O)NC(C)(C)C
- inhibition: 32.4% (inactive)
- inhibition [1]: -3.06%

SMILES: O=c1oc2cc(O)ccc2cc1-c1ccc(F)cc1
- inhibition: 136% (active)
- inhibition [1]: 118%

SMILES: CC(=O)n1cc([C@@H]2C=C(C(=O)N3CCN(Cc4ccc5c(c4)OCO5)CC3)O[C@H](OCc3ccc(CO)cc3)C2)c2ccccc21
- inhibition: 5.68% (inactive)

SMILES: CCCc1cc(=O)oc2c(C)c(O)c(CN3CCCCC3)cc12
- inhibition: 125% (inactive)
- inhibition [1]: 66.6%

SMILES: CC(Sc1nc2c([nH]c3ccccc32)c(=O)n1C)c1ccccc1 (stereo not drawn)
- inhibition: -7.85% (inactive)

SMILES: COC(C/C=C/C(=O)[C@@H](C)OCc1ccccc1)OC
- inhibition: 9.13% (inactive)

SMILES: N#CCc1c(C#N)c(N)nc(N2CCCC2)c1C#N
- inhibition: 14.6% (inactive)

SMILES: CC1(C)C=C2[C@H]3CC[C@@H]4[C@@]5(C)CCC(=O)C(C)(C)[C@@H]5CC[C@@]4(C)[C@]3(C)CC[C@@]2(C(=O)O)CC1
- inhibition: 9.38% (inactive)

SMILES: C#CCOCCOCCOCCNc1nc(N2CCN(C(=O)[C@H](CCC(=O)O)n3cc(C(N)CO)nn3)CC2)nc(N2CCN(C(=O)[C@H](Cc3ccc(O)cc3)n3cc(C(N)[C@H](C)CC)nn3)CC2)n1 (stereo partly drawn)
- inhibition: 7.3% (inactive)

SMILES: CCCC[C@@H]1CN=C(N)N1CCCC
- inhibition: -28.4% (inactive)

SMILES: C#CCOCCOCCOCCNc1nc(N2CCN(C(=O)[C@H](CCC(=O)O)n3cc(C(N)CO)nn3)CC2)nc(N2CCN(C(=O)[C@H](CCCCN)n3cc(C(N)[C@H](C)CC)nn3)CC2)n1 (stereo partly drawn)
- inhibition: 2.59% (inactive)
